An excerpt weighted towards active compounds, which were near 21% of everything screened.
Shiga toxin inh – inhibitors of Shiga toxin in Vero cells; Vero cells, Shiga toxin protein synthesis inhibition reporter; inhibition, % at 38.7 µM; actives 9.2% (n = 290,000); in the data active = inhibition mostly above about 28%, no sharp cut-off; inactive = mostly below about 43%; note: 0% is about no effect
Pf growth 96h – P. falciparum growth inhibition at 96 hour, primary screen for plastid delayed-death inhibitors; P. falciparum luciferase reporter growth, 96 h; Potency, µM (doses to about 28.7 µM), for inactives: top-dose activity change, negative = inhibition, actives largely listed as inhibitors; actives 6.9% (n = 320,000); note: potency is the fitted concentration of half-maximal effect; % is set by controls: 0 for no effect and ±100 for the full control effect
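P. falciparum expressing integrated firefly luciferase grown in erythrocytes (2% hematocrit, 0.05% parasitemia final) with compounds for 96 hours at 37 C, 5% CO2. Growth inhibition read as loss of luminescence after adding luciferase detection reagent.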
CHX counter – counter-screen hit for Shiga toxin inhibitors, cycloheximide. actives 12% (n = 300,000). max response, %. cell reporter, cycloheximide protein synthesis inhibition counterscreen; in the data active = max response mostly above about 13%, no sharp cut-off; inactive = mostly below about 14%; note: read at 38.3 µM for the half of the compounds with a filed dose; 0% is about no effect
Pf growth 48h – inhibits P. falciparum growth in the first generation, 48 h; Potency, µM (titrated, usually from 28.7 µM), inactives show top-dose activity change, negative = inhibition, most hits filed as inhibitors; actives 5.9% (n = 310,000); P. falciparum luciferase growth in erythrocytes, 48 h; note: potency is the fitted concentration of half-maximal effect; % is set by controls: 0 for no effect and ±100 for the full control effect
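Luciferase-expressing parasites in RBCs, 2% Hct / 0.1% parasitemia final; RPMI 1640 + 0.5% Albumax; 37 C, 5% CO2, one generation; luminescence read-out, lower signal = inhibition.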
SARS PLP yeast – SARS-CoV PLP inhibition in yeast. Potency, µM (doses to about 32.9 µM), without a hit: at the top dose activity, positive = growth rescue, most hits filed as activators. actives 0.19% (n = 330,000). S. cerevisiae expressing SARS-CoV PLpro, growth rescue; calls by dose curve; note: potency is the fitted concentration of half-maximal effect; 0% is about no effect; nearly all actives have a fitted effect of over 55% in size
NS1 function inh – blocks influenza NS1 protein function; Potency, µM (doses to about 46.1 µM), for the others: top-dose activity, positive = more growth; actives 0.4% (n = 270,000); AID 2326; calls by dose curve; note: potency is the fitted concentration of half-maximal effect; actives are rising curves; nearly all actives have a fitted effect of over 50% in size
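Compounds were scored for reversing the slow growth caused by influenza A NS1 in S. cerevisiae, measured by optical density at 600 nm. Assay medium contained 2% galactose at pH 6.0; NS1-free yeast of the same strain were the positive control.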
Starred values were filed as active, the others as inactive; u = inconclusive; x = no result given; + = active, no number; ! = not confirmed by another sample; [ ] = another dose, or the depositor's remark. Unless noted, calls come from the whole dose curve; as a rule, active = well fitted inhibition curve with a large enough effect; inconclusive = small, poorly fitted or top-dose-only effect, or another doubt; inactive = no such curve, though single readings can be large or run the other way.

SMILES	Shiga toxin inh	Pf growth 96h	CHX counter	Pf growth 48h	SARS PLP yeast	NS1 function inh
COCC(=O)N(CCc1ccccc1)Cc1cc2cc(C)ccc2nc1Cl	x	0%	9	-39%	-9%	-20%
CCOc1ccc(N2C(=O)c3ccccc3NC2(C)CC)cc1 (stereo not given)	x	420%	x	374%	-2%	x
O=C(Nc1cccc(S(=O)(=O)N2CCCC2)c1)c1cccc(OC(F)F)c1	x	9.3µM*	x	u	4%	x
O=c1oc2ccccc2cc1NCc1ccccc1O	123*	u	55*	90%	-41%	-85%
COc1ccc(CC(=O)NC(C)c2nnc(SCC(=O)Nc3cc(C)ccc3OC)n2C)cc1 (stereo not given)	-23	19%	-3	-10%	0%	-12%
CCCNC(=O)C1Cc2cc(S(=O)(=O)N3CCCC3)ccc2N1C(C)=O (stereo not given)	-7	-41%	0	-3%	4%	4%
CNc1c2c(nn1C)CCCC2	17	6µM*!	-5	28%	0%	2%
COCCNC(=O)CNC(c1ccccc1)c1ccccc1	3	11%	-3	9%	-3%	x
NNC(=O)CCCCCCCCCCOCCCCO	19	u	25	u	-3%	-1%
COc1cccc(/C=N/NC(=O)c2ccccc2N(Cc2ccccc2)S(=O)(=O)c2ccccc2)c1OC	32	12µM*	1	u	3%	u
CCOC(=O)C1=C(C)NC(=S)NC1c1ccc(OCC(=O)N2CCCCCC2)cc1 (stereo not given)	-4	u	-2	u	2%	6%
Cn1ccc(NC(=O)Nc2ccc(Cl)cc2Cl)n1	22*	u	51*	84%	-29%	-9%
O=C(CSc1nnc(NC(=O)c2ccccc2)s1)NCc1ccco1	41*	186%	40*	97%	0%	12%
COc1cccc(-c2csc3ncnc(Sc4nnnn4C)c23)c1	x	x	x	x	0%	x
O=C(Nc1nc(-c2ccc(Cl)cc2)cs1)C1=COCCO1	x	u	x	10%	-13%	x
Cc1cc(C)c(C)c(S(=O)(=O)NCc2ccc(C(=O)N3CCN(C)CC3)cc2)c1C	-14	u	4	-42%	13%	15%
Cc1cc(Nc2ccc3c(c2)OCCO3)c2cc(Cl)ccc2n1	79*	247%	68*	7.4µM*	-14%	9%
Cc1ccc(N2C(=O)C3CCCN3C2=S)cc1C (stereo not given)	28	-28%	16*	-23%	1%	-3%
O=C(NCCOc1ccc(Cl)cc1)c1ccco1	11	2.1µM*	2	-3%	-4%	-28%
CCCCCCCCCCCCCCCC[N+](C)(C)Cc1ccccc1	x	3µM*	x	1.7µM*	x	x
O=C(CCc1nnc(-c2ccsc2)o1)NCc1ccccc1OC(F)(F)F	9	u	10*	14%	0%	9%
C[C@H](CCC(=O)O)C[C@H](C)C[C@H](C)C(=O)/C=C(\O)[C@H](C)C[C@H](C)C/C=C/[C@@H](C)[C@@H](O)[C@@H](C)[C@@H](O)C[C@@H]1CC[C@@](C)([C@H]2CC[C@@](C)([C@@H](C)O)O2)O1	-3	x	-3	x	x	x
CCc1ccc(-c2cc(C)no2)cc1S(=O)(=O)Nc1ccccn1	-4	u	-13	18%	-12%	-9%
COc1ccc(C)cc1N(C(=O)CNC(=O)c1ccco1)C(C(=O)NC1CCCC1)c1cccnc1 (stereo not given)	35	x	2	-4%	5%	-8%
COc1ccc(C(c2sc3nc(C)nn3c2O)N2CCN(Cc3ccccc3)CC2)cc1OC (stereo not given)	9	0.83µM*	-2	u	1%	-9%
SMILES	Shiga toxin inh	Pf growth 96h	CHX counter	Pf growth 48h	SARS PLP yeast	NS1 function inh
CCCC(=O)NCCCc1nc2ccccc2n1C	1	u	0	16%	6%	-7%
O=C(CSc1ncn[nH]1)N1N=C2/C(=C/c3ccco3)CCCC2C1c1ccco1 (stereo not given)	-6	x	-1	12µM*	-11%	2%
Cc1ccc(N2CC(C(=O)Nc3ncc([N+](=O)[O-])s3)CC2=O)cc1 (stereo not given)	19	-15%	0	12%	2%	-4%
CC(C)N=C(N)N=C(N)Nc1ccc(Cl)cc1	x	0.33µM*	x	1.2µM*	x	x
CCCOc1ccc(N2C(=O)CC(N3CCN(CCN=CC4=C(O)CC(C)(C)CC4=O)CC3)C2=O)cc1 (stereo not given)	-10	-15%	-1	13%	-5%	-10%
CC(C)C[C@H](NC(=O)NCc1ccccc1Cl)C(=O)O	24	0.93µM*	-4	7%	-2%	7%
Cc1ccc(CNC(=O)COC(=O)CCOc2ccc(C)cc2)cc1	x	12%	x	-27%	-1%	x
Cc1ccc(NC(=O)c2ccccc2[N+](=O)[O-])nc1	8	-11%	8	61%	u	-10%
O=c1c(Cl)nc2cc(Cl)ccc2n1CCNc1ncc(C(F)(F)F)cc1Cl	-5	u	-3	13µM*	6%	-50%
COc1ccc(S(=O)(=O)NCC(=O)N(CC(=O)NCC2CCCO2)c2ccccc2C)cc1 (stereo not given)	-3	14%	1	-7%	0%	-20%
COc1ccc(-c2cc(-c3ccccc3)nc(SCC(=O)Nc3ncc(C)s3)c2C#N)cc1	-6	u	-1	8.3µM*	21%	24%
Cc1nc2cc(Nc3nnc(-c4ccccc4)c4ccccc34)ccc2n1C	45	64%	45*	43%	-2%	-10%
O=C(NCC(c1cccs1)N1CCOCC1)c1ccccc1NS(=O)(=O)c1cc([N+](=O)[O-])ccc1Cl (stereo not given)	-6	13µM*	-1	u	-5%	25%
COc1ccccc1NC(=O)c1ccc(N)cc1	60*	-16%	16*	x	6%	-6%
Cc1csc(/C(=N\O)c2csc(C)n2)n1	64	u	-7	-4%	11%	-5%
COc1ccc(C2=NN(C(=O)c3ccccc3)C(c3ccc(OC)c(OC)c3)C2)cc1OC (stereo not given)	-13	u	-2	u	0%	-1%
CCCSc1nnc(NC(=O)Nc2ccc(C)cc2)s1	17	u	2	26%	0%	2%
Cc1cc(C(=O)Nc2ccc(Cl)cc2)n(-c2ccccc2)n1	31	u	19*	21%	-2%	-4%
Cc1cc(C)nc(Sc2ncnc3c2oc2ccccc23)n1	50*	u	28	u	-7%	4%
c1ccc(-c2noc(-c3ccc4ccccc4c3)n2)cc1	105*	-20%	55*	319%	7%	-8%
Cc1cc(C)nc(Nc2nc3ccccc3[nH]2)n1	90*	10%	29*	90%	4%	-22%
CCN1CCN(C(=O)Nc2ccc(Cc3ccc(NC(=O)N4CCN(CC)CC4)cc3)cc2)CC1	-14	10µM*	1	u	-1%	-2%
O=C(Nc1ccc(Cc2ccc(NC(=O)C3CC3)c(O)c2)cc1O)C1CC1	-5	10µM*	-3	4%	2%	u
O=C(CSc1nc2ccccc2o1)Nc1nncs1	13	15%	11	x	-11%	-8%
CC(=O)N1CCN(c2ccc([N+](=O)[O-])cc2)CC1	-13	179%	-4	u	-1%	-2%
